TWEAK Fn14 block – blocks TWEAK-Fn14 interaction in a reporter cell assay; inhibition, % at 10 µM; TWEAK-stimulated Fn14 reporter cells, luciferase luminescence, 8 h; 2% of 360,000 active; AID 1159606; in the data active means inhibition above about 50%
LGR2 inh – blocks bursicon-induced cAMP signaling via Drosophila LGR2 | HEK293 LGR2, CRE-luciferase, bursicon-stimulated, 4 h | inhibition, % at 9.99 µM | 0.35% of 380,000 active;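 active means drop in luminescence signal, shown as inhibition above about 50% in the replicate tests, limit read from the data, passing the limit was not always enough; inconclusive means probably only some replicates passing the limit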;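 further: agonist challenge used bursicon conditioned medium at about half maximal strength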
LMP1 NFkB inh – Epstein-Barr LMP1 NF-kappaB reporter inhibition; LMP1-induced NF-kappaB luciferase reporter cells, luminescence; inhibition, % at 12.5 µM; 0.69% of 350,000 active; in the data active means inhibition above about 41%; inconclusive means no clear call, values can overlap the other calls;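 further: 0% = neutral control wells and 100% = reference inhibitor control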
PAX8 reporter – PAX8 transcriptional activity inhibition; RMG-I TPO-luciferase reporter, SteadyGlo, 24 h; inhibition, % at 12.6 µM; 1.2% of 360,000 active; AID 652154;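 active means mean replicate inhibition at least 60% with every replicate also reaching 60%; inconclusive means only one of the two criteria is met; inactive means mean below 60% and not all replicates reaching 60%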;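 further: luciferase light reporting Pax8 driven TPO promoter activity; plate controls were median of neutral control wells for no effect and mitoxantrone controls for full effect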
EWS-Fli block – EWS/Fli transcriptional activity inhibition; 0.67% of 350,000 active; inhibition, % at 12.6 µM; AID 651661; A673 NR0B1-luciferase reporter, viability-normalised;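 active means mean inhibition of at least 50% after viability correction, with every replicate also passing that limit; inconclusive means mean reaches 50% but only one of two replicates passes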;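 further: firefly luciferase signal divided by Alamar Blue viability fluorescence both relative to DMSO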
TROY signal inh – TROY signaling inhibition | Q293 LMP1-TROYcd NF-kB luciferase reporter, 4 h | inhibition, % at 10 µM | 0.98% of 360,000 active | AID 1347056;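 active means compounds whose plate-normalised and pattern-corrected inhibition of the luciferase reporter signal at the single screening dose is 50% or more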
The depositor's hits bear a star. Hits are enriched below; roughly 3.1% of the tested compounds scored in any of these assays.

Screening C[C@@H]1CCCCO[C@@H](CN(C)Cc2ccc(C(F)(F)F)cc2)[C@H](C)CN([C@H](C)CO)C(=O)c2cc(NS(=O)(=O)c3cn(C)cn3)ccc2O1 returned LGR2 inh 2 and EWS-Fli block 4.
CCOc1ccc(N(C)S(=O)(=O)c2cc(-c3cc(C)no3)ccc2C)cc1 was read as TWEAK Fn14 block 37, LGR2 inh 26, LMP1 NFkB inh 12, PAX8 reporter 38 and TROY signal inh 42.
Cc1ccc2nc(/C(C#N)=C\c3ccc([N+](=O)[O-])o3)[nH]c2c1 was read as TWEAK Fn14 block 99*, LMP1 NFkB inh -14 and TROY signal inh 45.
O=C(N[C@H]1C=C[C@@H](CC(=O)N2CCOCC2)O[C@H]1CO)c1cccc(F)c1 was read as LGR2 inh -4, PAX8 reporter -3 and EWS-Fli block -3.
For CN(CC(=O)N1CCN(c2ccccn2)CC1)S(=O)(=O)c1ccc(Br)cc1 the results were TWEAK Fn14 block 92* and LMP1 NFkB inh 5.
C[C@@H]1CCCCO[C@H](CN(C)Cc2ccccc2)[C@@H](C)CN([C@H](C)CO)C(=O)c2cc(N(C)C)ccc2O1 was read as LGR2 inh 8, PAX8 reporter -23 and EWS-Fli block -3.
`Cc1ccc(NC(=O)C2SC(=Nc3ccccc3)C(C(=O)Nc3ccc(Cl)cc3)=C2N)cc1` (stereo not drawn) gave TWEAK Fn14 block -10, LMP1 NFkB inh -7 and TROY signal inh -29.
CCCNC(=O)C1(C)CCN(C(=O)c2ccccc2F)C1 (stereo not drawn) was read as TWEAK Fn14 block 24, LGR2 inh 3, PAX8 reporter 1, EWS-Fli block -3 and TROY signal inh 5.
Cc1cccc(/C=C2\CCC(=C3SCCCS3)C2=O)c1 was read as TWEAK Fn14 block 75* and LMP1 NFkB inh 48*.
CCOC(=O)[C@]12CCC=C1N(Cc1ccc(Cl)cc1Cl)C(=O)[C@H](CC(=O)N1CCN(C(=O)c3ccco3)CC1)C2 was read as TWEAK Fn14 block -20, LGR2 inh 24, PAX8 reporter 79*, EWS-Fli block -4 and TROY signal inh 5.
`Cc1ccccc1/C=C/C(=O)c1ccc([N+](=O)[O-])o1` gave LGR2 inh 92*, PAX8 reporter 24 and EWS-Fli block 71*.
`O=C(NCC(=O)c1ccccc1)OCc1ccc([N+](=O)[O-])cc1` gave TWEAK Fn14 block -1, LGR2 inh -7, LMP1 NFkB inh 68*, PAX8 reporter -18, EWS-Fli block -20 and TROY signal inh -16.
For Cc1ccc(N2CCN(C3=NC(=O)/C(=C\c4cn[nH]c4-c4ccccc4)S3)CC2)cc1 the results were TWEAK Fn14 block -2, LGR2 inh 20, LMP1 NFkB inh 69*, PAX8 reporter 7 and TROY signal inh 10.
O=C(NCC[C@@H]1CC[C@@H](NS(=O)(=O)c2cccc(F)c2)[C@H](CO)O1)C1CCCCC1 was read as LGR2 inh -13, PAX8 reporter -8 and EWS-Fli block -5.
CCOC(=O)COc1ccc(Br)cc1/C=C/c1[nH]c(=O)[nH]c(=O)c1[N+](=O)[O-] was read as TWEAK Fn14 block 62*, LGR2 inh 24, LMP1 NFkB inh -1, PAX8 reporter -1, EWS-Fli block 11 and TROY signal inh 24.
Screening O=C(Nc1cccc(-c2cnc3ccccc3n2)c1)c1cccc(NC(=O)c2ccco2)c1 returned TWEAK Fn14 block 55*, LMP1 NFkB inh -45, PAX8 reporter 72* and TROY signal inh 14.
For CCOc1ccccc1/C=C/c1onc(C)c1S(=O)(=O)N1CCC(C(=O)N(CC)CC)CC1 the results were TWEAK Fn14 block -8, LGR2 inh 11, LMP1 NFkB inh 60*, PAX8 reporter -6, EWS-Fli block 13 and TROY signal inh 2.
COc1cccc(-c2nnc3n2N=C(C(C)(C)C)CS3)c1 was read as TWEAK Fn14 block 92*, LMP1 NFkB inh 65*, PAX8 reporter -13 and TROY signal inh 64*.
Screening O=c1cc(-c2ccc(O)c(O)c2)oc2cc(O)cc(O)c12 returned TWEAK Fn14 block 64*, LGR2 inh 23, LMP1 NFkB inh 0, PAX8 reporter -80, EWS-Fli block 40 and TROY signal inh 37.

High-throughput results from PubChem.
